About 7,900 targets were measured; listed, in parts, are those with a hit and a random draw of the rest. About 0.6% of all pairs of compound and target were hits. Unmarked numbers belong to inactive results.

UniProt Q8N668, sequence (Q8N668 whole entry, looked up): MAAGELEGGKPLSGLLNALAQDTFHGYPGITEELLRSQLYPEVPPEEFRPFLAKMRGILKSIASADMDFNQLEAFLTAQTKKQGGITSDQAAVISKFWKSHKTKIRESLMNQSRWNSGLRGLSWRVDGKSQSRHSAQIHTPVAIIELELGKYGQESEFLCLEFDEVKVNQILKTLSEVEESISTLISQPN
UniProt P30281, sequence (P30281 whole entry, looked up): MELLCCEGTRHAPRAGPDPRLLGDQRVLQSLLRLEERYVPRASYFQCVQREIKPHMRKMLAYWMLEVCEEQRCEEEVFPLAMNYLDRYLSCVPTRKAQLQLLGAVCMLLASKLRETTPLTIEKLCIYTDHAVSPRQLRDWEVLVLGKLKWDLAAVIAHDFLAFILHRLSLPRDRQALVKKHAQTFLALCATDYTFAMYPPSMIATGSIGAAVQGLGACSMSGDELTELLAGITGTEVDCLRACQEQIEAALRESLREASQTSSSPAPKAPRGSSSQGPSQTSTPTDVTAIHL
UniProt O43529, sequence (O43529 whole entry, looked up): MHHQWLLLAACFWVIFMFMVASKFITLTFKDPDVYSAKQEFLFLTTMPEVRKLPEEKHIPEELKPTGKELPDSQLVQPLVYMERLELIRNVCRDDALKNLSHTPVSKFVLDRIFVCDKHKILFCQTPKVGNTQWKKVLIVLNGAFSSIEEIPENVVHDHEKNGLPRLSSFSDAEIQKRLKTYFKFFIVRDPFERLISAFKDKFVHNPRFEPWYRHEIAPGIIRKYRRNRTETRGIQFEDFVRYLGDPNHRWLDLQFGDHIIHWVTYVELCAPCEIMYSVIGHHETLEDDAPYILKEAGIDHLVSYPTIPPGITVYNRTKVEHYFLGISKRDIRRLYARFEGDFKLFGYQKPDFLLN
UniProt Q13901, sequence (Q13901 whole entry, looked up): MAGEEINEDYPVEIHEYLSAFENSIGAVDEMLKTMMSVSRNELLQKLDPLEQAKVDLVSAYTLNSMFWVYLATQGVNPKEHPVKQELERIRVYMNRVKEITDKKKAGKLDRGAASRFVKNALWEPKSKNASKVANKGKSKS
UniProt O95628, sequence (O95628 whole entry, looked up): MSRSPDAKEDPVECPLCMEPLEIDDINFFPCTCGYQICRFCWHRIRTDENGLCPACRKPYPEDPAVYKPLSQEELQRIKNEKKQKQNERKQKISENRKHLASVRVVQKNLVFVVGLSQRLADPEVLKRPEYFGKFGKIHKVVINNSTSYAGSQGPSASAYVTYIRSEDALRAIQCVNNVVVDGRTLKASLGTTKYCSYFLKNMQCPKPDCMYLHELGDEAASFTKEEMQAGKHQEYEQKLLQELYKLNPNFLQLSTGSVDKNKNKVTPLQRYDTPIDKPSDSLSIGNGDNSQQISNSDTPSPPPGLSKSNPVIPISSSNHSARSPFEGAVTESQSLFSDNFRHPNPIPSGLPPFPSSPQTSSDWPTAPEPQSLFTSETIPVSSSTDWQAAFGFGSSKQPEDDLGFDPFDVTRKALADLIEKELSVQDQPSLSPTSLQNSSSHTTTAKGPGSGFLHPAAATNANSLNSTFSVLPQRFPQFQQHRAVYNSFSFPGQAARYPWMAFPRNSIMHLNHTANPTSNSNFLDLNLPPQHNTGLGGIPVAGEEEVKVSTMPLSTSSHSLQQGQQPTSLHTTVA
UniProt Q69YH5, sequence (Q69YH5 whole entry, looked up): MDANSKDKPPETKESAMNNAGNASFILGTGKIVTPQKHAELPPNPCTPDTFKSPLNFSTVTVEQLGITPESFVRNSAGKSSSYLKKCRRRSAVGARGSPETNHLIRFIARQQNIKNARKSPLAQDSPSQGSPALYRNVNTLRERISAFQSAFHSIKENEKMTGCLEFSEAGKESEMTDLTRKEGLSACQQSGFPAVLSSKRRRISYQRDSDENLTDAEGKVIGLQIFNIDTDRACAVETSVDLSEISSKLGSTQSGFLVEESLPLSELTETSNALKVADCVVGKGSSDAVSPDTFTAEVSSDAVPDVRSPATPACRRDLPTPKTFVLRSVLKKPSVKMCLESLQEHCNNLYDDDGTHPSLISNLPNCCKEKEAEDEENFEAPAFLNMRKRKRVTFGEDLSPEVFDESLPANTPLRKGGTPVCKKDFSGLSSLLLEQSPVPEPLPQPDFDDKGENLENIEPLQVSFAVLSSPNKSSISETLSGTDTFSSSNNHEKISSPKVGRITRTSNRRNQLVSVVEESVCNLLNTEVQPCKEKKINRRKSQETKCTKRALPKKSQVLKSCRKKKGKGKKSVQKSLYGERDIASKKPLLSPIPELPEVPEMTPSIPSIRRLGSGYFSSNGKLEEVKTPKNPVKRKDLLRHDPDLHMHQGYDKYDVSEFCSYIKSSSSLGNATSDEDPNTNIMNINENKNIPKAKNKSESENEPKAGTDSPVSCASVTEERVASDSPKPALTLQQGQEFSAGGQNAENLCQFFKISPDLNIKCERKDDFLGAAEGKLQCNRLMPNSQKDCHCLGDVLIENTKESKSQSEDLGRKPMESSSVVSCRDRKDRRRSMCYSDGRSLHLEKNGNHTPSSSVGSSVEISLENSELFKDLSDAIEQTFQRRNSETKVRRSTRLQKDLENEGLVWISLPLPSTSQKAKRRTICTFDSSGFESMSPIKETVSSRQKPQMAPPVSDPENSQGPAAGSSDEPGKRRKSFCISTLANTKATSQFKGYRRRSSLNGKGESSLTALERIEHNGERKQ
UniProt P51795, sequence (P51795 whole entry, looked up): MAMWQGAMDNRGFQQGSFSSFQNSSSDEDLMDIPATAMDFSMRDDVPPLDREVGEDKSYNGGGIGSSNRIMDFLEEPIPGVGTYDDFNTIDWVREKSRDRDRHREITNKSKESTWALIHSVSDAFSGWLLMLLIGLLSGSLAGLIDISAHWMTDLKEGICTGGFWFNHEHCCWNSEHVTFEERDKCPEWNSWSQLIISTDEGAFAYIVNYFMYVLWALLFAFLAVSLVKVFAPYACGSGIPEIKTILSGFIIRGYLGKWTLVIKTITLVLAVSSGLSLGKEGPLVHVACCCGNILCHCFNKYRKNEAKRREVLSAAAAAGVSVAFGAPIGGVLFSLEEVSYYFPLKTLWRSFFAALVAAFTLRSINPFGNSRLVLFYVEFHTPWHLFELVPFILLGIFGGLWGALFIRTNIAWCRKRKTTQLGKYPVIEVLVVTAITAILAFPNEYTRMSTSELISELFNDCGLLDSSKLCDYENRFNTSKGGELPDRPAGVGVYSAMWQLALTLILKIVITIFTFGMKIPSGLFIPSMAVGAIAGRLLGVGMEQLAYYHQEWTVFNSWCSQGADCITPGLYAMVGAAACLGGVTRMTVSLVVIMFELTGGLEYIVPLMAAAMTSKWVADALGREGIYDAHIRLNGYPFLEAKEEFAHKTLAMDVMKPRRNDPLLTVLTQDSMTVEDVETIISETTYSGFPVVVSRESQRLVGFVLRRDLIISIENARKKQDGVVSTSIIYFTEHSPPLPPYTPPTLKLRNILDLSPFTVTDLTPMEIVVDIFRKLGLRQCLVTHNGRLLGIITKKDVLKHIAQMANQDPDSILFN
UniProt Q13286, sequence (Q13286 whole entry, looked up): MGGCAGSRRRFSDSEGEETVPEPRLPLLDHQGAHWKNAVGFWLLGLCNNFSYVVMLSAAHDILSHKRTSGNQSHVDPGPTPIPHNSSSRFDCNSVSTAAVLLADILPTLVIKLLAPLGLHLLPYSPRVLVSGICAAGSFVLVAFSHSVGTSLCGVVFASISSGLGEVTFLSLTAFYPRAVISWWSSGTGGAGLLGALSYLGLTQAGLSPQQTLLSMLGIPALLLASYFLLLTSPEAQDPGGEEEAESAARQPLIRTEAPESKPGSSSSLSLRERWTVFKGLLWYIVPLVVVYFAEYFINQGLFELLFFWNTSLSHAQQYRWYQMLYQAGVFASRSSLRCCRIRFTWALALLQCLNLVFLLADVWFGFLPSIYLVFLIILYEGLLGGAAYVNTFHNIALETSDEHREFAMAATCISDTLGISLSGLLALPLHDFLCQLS
UniProt Q9NPF2, sequence (Q9NPF2 whole entry, looked up): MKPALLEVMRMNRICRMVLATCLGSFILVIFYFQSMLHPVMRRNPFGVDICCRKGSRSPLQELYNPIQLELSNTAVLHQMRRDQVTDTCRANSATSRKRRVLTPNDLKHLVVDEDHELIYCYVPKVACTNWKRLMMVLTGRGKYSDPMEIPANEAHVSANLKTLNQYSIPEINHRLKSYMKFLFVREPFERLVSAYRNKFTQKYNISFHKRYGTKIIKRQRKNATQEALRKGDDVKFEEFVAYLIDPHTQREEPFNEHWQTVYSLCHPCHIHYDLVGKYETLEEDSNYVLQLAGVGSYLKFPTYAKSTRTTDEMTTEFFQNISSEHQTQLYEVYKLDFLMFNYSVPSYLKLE
UniProt Q53ET0, sequence (Q53ET0 whole entry, looked up): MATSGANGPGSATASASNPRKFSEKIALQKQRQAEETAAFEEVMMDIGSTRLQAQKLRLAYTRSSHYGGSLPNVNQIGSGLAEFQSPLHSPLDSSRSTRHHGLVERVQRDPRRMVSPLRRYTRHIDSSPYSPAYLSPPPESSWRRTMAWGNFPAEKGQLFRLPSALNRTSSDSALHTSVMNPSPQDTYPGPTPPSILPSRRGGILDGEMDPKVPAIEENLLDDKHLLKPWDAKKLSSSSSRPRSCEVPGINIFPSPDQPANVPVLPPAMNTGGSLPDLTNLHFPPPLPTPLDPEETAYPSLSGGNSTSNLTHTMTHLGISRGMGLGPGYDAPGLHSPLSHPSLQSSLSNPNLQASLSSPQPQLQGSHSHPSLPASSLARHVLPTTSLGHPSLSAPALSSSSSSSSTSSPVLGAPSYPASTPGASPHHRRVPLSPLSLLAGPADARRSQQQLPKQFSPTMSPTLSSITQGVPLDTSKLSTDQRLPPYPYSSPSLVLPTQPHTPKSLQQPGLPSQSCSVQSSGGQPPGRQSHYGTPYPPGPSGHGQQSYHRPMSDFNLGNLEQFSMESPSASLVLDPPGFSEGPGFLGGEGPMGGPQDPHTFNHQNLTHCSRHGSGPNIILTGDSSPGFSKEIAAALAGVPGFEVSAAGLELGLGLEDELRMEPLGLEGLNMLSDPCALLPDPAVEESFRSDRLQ
UniProt A8MTT3, sequence (A8MTT3 whole entry, looked up): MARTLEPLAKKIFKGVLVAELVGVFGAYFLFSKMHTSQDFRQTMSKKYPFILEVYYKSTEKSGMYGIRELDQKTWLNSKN

Compound in the first experiment: CN1CCN(c2nc(C3=C(c4c[nH]c5ccccc45)C(=O)NC3=O)c3ccccc3n2)CC1 [sotrastaurin]
The experiment is described as follows: log2 fold change, soluble protein after heating vs DMSO (PISA); higher = thermal stabilisation; K562 cells, 10 uM, 30 min; active = over 0.2 and 3.5 SD of the protein, either way, in both replicates (recomputed). The gist of the method: (§1)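 Soluble protein was defined as the supernatant after 21,000xg for 90 min. It came from K562 cells at 2×10^6 cells/mL given 10 μM compound for 30 min, heated in aliquots for 3 min across 48°C-58°C, pooled, and extracted in PBS with 0.5% NP-40 at 4°C, and was quantified by TMTpro 16plex LC-MS/MS with equalised channel sums. Thermal stability against control samples, from duplicates, is reported as log2 fold change.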
Take CRTC3 (UniProt Q6UUV7): the log2 fold change was 0.044.
Same read-out and setting: to CRTC2 (UniProt Q53ET0) belongs -0.09.
In the case of CDCA2 (UniProt Q69YH5), the log2 fold change is -0.148.
In the case of CHST10 (UniProt O43529), the log2 fold change is -0.01.
Consider CDC25B isoform 4 (UniProt P30305), for which the log2 fold change is -0.018.
With CNN1 (UniProt P51911), the log2 fold change was 0.15.
On the same count and under the same terms, under CD68 (UniProt P34810) stands -0.031; under COMMD1 (UniProt Q8N668), -0.038.
Turning to COPS3 isoform 2 (UniProt Q9UNS2), the log2 fold change was 0.134.
COMMD3-BMI1 (UniProt R4GMX3): the log2 fold change is -0.024.
Same read-out and setting: to CCDC57 (UniProt Q2TAC2) belongs 0.059; to CHST11 (UniProt Q9NPF2), -0.02; to CLPTM1L (UniProt G5E9Z2), -0.288.
On the same count and under the same terms, under C1D (UniProt Q13901) stands 0.005.

Compound in a further experiment: CN1CC[C@H](c2c(O)cc(O)c3c(=O)cc(-c4ccccc4Cl)oc23)[C@H](O)C1 [alvocidib]
The experiment is described as above. In short, it runs like this: as §1
With CLN3 (UniProt Q13286), the log2 fold change was 0.107.
As to CRTC3 (UniProt Q6UUV7), the log2 fold change was -0.051.
Consider CNOT4 isoform 9 (UniProt O95628), for which the log2 fold change is 0.
Still for that read-out and setting: to CDCA2 (UniProt Q69YH5) belongs 0.008; to CHST10 (UniProt O43529), -0.106; to CCDC82 (UniProt Q8N4S0), -0.065.
Regarding CCND3 (UniProt P30281), the log2 fold change is 0.008.
Same read-out and setting: to CDC25B isoform 4 (UniProt P30305) belongs -0.031.
As to CNN1 (UniProt P51911), the log2 fold change is -0.115.
On to COMMD3-BMI1 (UniProt R4GMX3), for which the log2 fold change is 0.05.
Same read-out and setting: to CDK2AP2 (UniProt O75956) belongs -0.048; to CCDC57 (UniProt Q2TAC2), -0.055.
On the same count and under the same terms, under CHST11 (UniProt Q9NPF2) stands -0.049; under CLINT1 (UniProt Q14677), -0.112; under CLASP2 (UniProt O75122), -0.069.
Same read-out and setting: to CLPTM1L (UniProt G5E9Z2) belongs 0.051; to CLCN5 isoform 2 (UniProt P51795), -0.032.
With CREB3L2 (UniProt Q70SY1), the log2 fold change is -0.242.
In the case of CPNE5 (UniProt Q9HCH3), the log2 fold change was 0.134.

Compound in a further experiment: CN1CCc2c(c3ccccc3n2Cc2ccc(C(=O)NO)cc2)C1 [Tubastatin A]
The experiment is described as above. In short, it runs like this: as §1
CLN3 (UniProt Q13286): the log2 fold change is 0.065.
With CRTC3 (UniProt Q6UUV7), the log2 fold change was -0.109.
On to CNOT4 isoform 9 (UniProt O95628), for which the log2 fold change is -0.027.
Still for that read-out and setting: to CEBPZOS (UniProt A8MTT3) belongs -0.06; to CRTC2 (UniProt Q53ET0), -0.031.
Still for that read-out and setting: to CDCA2 (UniProt Q69YH5) belongs 0.217; to CHST10 (UniProt O43529), -0.037; to CCDC82 (UniProt Q8N4S0), 0.102.
Take CCND3 (UniProt P30281): the log2 fold change is 0.242.
Still for that read-out and setting: under CNN1 (UniProt P51911) stands 0.126.
Turning to COMMD1 (UniProt Q8N668), the log2 fold change is -0.213.
The same measure, in the same setting: to CKS2 (UniProt P33552) belongs 0.031; to COPS3 isoform 2 (UniProt Q9UNS2), -0.005.
The same measure, in the same setting: under C5orf30 (UniProt Q96GV9) stands 0.502.
Consider COMMD3-BMI1 (UniProt R4GMX3), for which the log2 fold change is -0.074.
The same measure, in the same setting: under CCDC57 (UniProt Q2TAC2) stands 0.026.
The same measure, in the same setting: to CHST11 (UniProt Q9NPF2) belongs 0.08.
In the case of CA1 (UniProt E5RIF9), the log2 fold change is -0.178.
Same read-out and setting: under CLINT1 (UniProt Q14677) stands -0.029.
Still for that read-out and setting: under CLPTM1L (UniProt G5E9Z2) stands -0.109; under C1D (UniProt Q13901), 0.079; under CLCN5 isoform 2 (UniProt P51795), -0.006.
Same read-out and setting: under CREB3L2 (UniProt Q70SY1) stands 0.282; under CPNE5 (UniProt Q9HCH3), 0.082.

Compound in another experiment: CNC(=O)C1=CC=CC=C1NC2=NC(=NC=C2Cl)NC3=C(C=C(C=C3)N4CCOCC4)OC
The experiment is described as above. In short, it runs like this:
as §1
With CLN3 (UniProt Q13286), the log2 fold change is 0.004.
The same measure, in the same setting: under CNOT4 isoform 9 (UniProt O95628) stands 0.187; under CEBPZOS (UniProt A8MTT3), 0.039; under CRTC2 (UniProt Q53ET0), -0.269.
Still for that read-out and setting: to CDCA2 (UniProt Q69YH5) belongs -0.152.
As to CARD9 (UniProt Q9H257), the log2 fold change is 0.388.
As to CHST10 (UniProt O43529), the log2 fold change is 0.035.
Same read-out and setting: under CCDC82 (UniProt Q8N4S0) stands 0.03; under CCND3 (UniProt P30281), -0.018.
On the same count and under the same terms, to CCNL1 (UniProt Q9UK58) belongs -0.179.
On to CDC25B isoform 4 (UniProt P30305), for which the log2 fold change is -0.019.
Same read-out and setting: under CD68 (UniProt P34810) stands 0.043; under COMMD1 (UniProt Q8N668), 0.119.
Same read-out and setting: to CNRIP1 (UniProt Q96F85) belongs 0.053.
The same measure, in the same setting: under CDK2AP2 (UniProt O75956) stands -0.092; under CCDC57 (UniProt Q2TAC2), 0.04; under CHST11 (UniProt Q9NPF2), 0.079.
Regarding CASP7 isoform 3 (UniProt P55210), the log2 fold change is 0.151.
The same measure, in the same setting: under CLASP2 (UniProt O75122) stands 0; under C1D (UniProt Q13901), 0.001.
Same read-out and setting: to CLCN5 isoform 2 (UniProt P51795) belongs 0.009; to CREB3L2 (UniProt Q70SY1), -0.19; to CASK (UniProt O14936), -0.064.
Same read-out and setting: to CPNE5 (UniProt Q9HCH3) belongs 0.049.

For the origin of these results see the supplement of paper PMC10849652.
